Consider twelve molecules from publication PMC12136788.

Changes are numbered by the printed parent chain. In all, about 5,800 sequences were measured (“enrichment r”: median about 0.54, highest 2% from about 16 on). For the sample, the highest values were picked, then their nearest neighbours and some sequences at random.

B1: chr5:138184526:138184629:+|CDS|ENSG00000112984|unk|FALSE|unique (ssRNA)
RNA: GGGAGUUCUACAGUCCGACGAUCGUGCAUGCCCCACCUAUGCAACUGGGAUUCCCAUCCCUGCACUCGUUCAUCAAGGAACAUAGUCUUCAGGUAUCCCCCAGCUUAGAGAAAGGGGCUAAGGCAGACACAGGCCUUGAUGAUCAACAGAGGAUUGAGCAUCA
B2: chr5:141515350:141515460:-|3pUTR|ENSG00000131504|msi1_unk|FALSE|overlapping (ssRNA)
RNA: GGGAGUUCUACAGUCCGACGAUCCUCAGCUUUCCAUCCCCAGCUAGGAAGAAAGAAUGGCACUCUUGGGCUUGGCCCAGAAUUAGAGUUAUUAGAGCAAGAGAGAGCUUAGGAAGCAUGAGGGCAACUAUAGUGAGGCCUUAUCAACAGAGGAUUGAGCAUCA
B3: chr8:6757792:6757893:+|3pUTR|ENSG00000155189|msi1|FALSE|unique (ssRNA)
RNA: GGGAGUUCUACAGUCCGACGAUCAUUUAUUACAACUUGACAGCUCCAAGCUCUUAUUACUAAAGUAUUUAGUAUCUUGCAGCUAGUUAAUAUUUCAUCUUUUGCUUAUUUCUACAAGUCAGUGAAAUAAAUUGUAUUUAGGAACAACAGAGGAUUGAGCAUCA
B4: chr8:42175261:42175472:-|3pUTR|ENSG00000104368|msi1|total|mutant (ssRNA)
RNA: GGGAGUUCUACAGUCCGACGAUCGUAUUCCUUUUGUGUACAGUGUGUAAAGUGUAAAUCCUUUUUCUUUAUAAACUUCCGAGCCGCAUGAGAGAAUUGUAUCAUUUGAACAACCCGGCUUCAGCAUAUUUACCGCAAUCCAUGCAACAGAGGAUUGAGCAUCA
B5: chr5:141515350:141515460:-|3pUTR|ENSG00000131504|msi1_unk|total|mutant (ssRNA)
RNA: B2 RNA with U44C, A45C, U83C, A84C, U92C, A93C, U109C, A110C, U130C, A131C
B6: chr8:103332422:103332528:+|3pUTR|ENSG00000164930|msi1|total|mutant (ssRNA)
RNA: GGGAGUUCUACAGUCCGACGAUCUUUUUUAACAUUCCGAAUAUUACAUUUUGUAUUAUACAGUACCUUUCUCAGACAUUUUGCCGAAUUCAUUUCGGCAGCUCACCCGGAUUUUGCUGAACAUUAAAAAGUGUGACCGCGAUACAACAGAGGAUUGAGCAUCA
B7: chr5:132696315:132696416:-|3pUTR|ENSG00000131437|msi1|FALSE|unique (ssRNA)
RNA: GGGAGUUCUACAGUCCGACGAUCGUUGUACUACUACUCUUCAAUUGUACUGUGCAGGGAAGUUGGGGGAACAGUUCAUACUAUAGAGAGUUACAGUUUAGAUGUAUGUGUAAAUCGAUUAGCUAUUUAUCCAACUACUGUAUACAACAGAGGAUUGAGCAUCA
B8: chr7:80742675:80742739:-|3pUTR|ENSG00000075223|msi1_unk|FALSE|overlapping (ssRNA)
RNA: GGGAGUUCUACAGUCCGACGAUCGUAGCUUGACAAUUCAGUGACUUAAUAUCUAUUCCAUUUGUAUUGUACAUAAAAUUUUCUAGAAAUACACUUUUUUCCAAAGUGUAAGUUUGUGAAUAGAUUUUAGCAUGAUGAAACUGUCAACAGAGGAUUGAGCAUCA
B9: chr8:42175261:42175472:-|3pUTR|ENSG00000104368|msi1|FALSE|unique (ssRNA)
RNA: B4 RNA with C78U, C79A, C83U, C84A, C114U, C115A, C132U, C133A
B10: chr5:132696315:132696416:-|3pUTR|ENSG00000131437|msi1|total|mutant (ssRNA)
RNA: B7 RNA with U83C, A84C, U98C, A99C, U119C, A120C
B11: chr8:103332422:103332528:+|3pUTR|ENSG00000164930|msi1|FALSE|unique (ssRNA)
RNA: B6 RNA with C36U, C37A, C83U, C84A, C106U, C107A, C136U, C137A
B12: chr4:65323451:65323552:-|3pUTR|ENSG00000145242|msi1|total|mutant (ssRNA)
RNA: GGGAGUUCUACAGUCCGACGAUCAUCAAGAAAAAGUACAAUACAGGGUGUAUAUUUAUUUUUUGUGUUAUAAAGUUUACUUUCCGUUGCUCUUCCCGAGAUUAUCCGGUAAUAAAUGUGUAUAUACUGUAUAAUUUGCAAUAUCAACAGAGGAUUGAGCAUCA

This assay deals with MSI1 full-length (mouse, UniProt Q61474 1-362). The assay is described as follows: nsRBNS (natural sequence RNA bind-n-seq); RBNS binding buffer (assumed for nsRBNS): 25 mM Tris pH 7.5, 150 mM KCl, 3 mM MgCl2, 0.01% Triton X-100, 500 ug/ml BSA, 20 U/ml SUPERase-In, 4 C; UNK is unkempt and MSI1 is Musashi-1; names of the RNAs are library labels; protein concentration not given here; high values mean tight binding.
Chain of MSI1 full-length (Q61474 whole entry): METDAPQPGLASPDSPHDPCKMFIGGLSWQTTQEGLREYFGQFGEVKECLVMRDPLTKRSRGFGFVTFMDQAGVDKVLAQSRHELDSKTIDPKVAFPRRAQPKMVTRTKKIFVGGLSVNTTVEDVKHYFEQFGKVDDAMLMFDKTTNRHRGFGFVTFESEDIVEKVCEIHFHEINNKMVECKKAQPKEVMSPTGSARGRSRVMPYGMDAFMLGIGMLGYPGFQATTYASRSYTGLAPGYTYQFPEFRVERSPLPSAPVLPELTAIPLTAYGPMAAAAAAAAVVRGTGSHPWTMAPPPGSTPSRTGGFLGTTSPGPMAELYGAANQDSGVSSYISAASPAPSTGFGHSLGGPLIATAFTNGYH
In turn, B1 came in with a binding signal of 0.612 enrichment R.
Under B2 stands 28.2 enrichment R.
As for B3, the figure is 1.46 enrichment R; as for B4, 0.424 enrichment R; as for B5, 0.337 enrichment R.
As for B6, the figure is 0.818 enrichment R; as for B7, 19.9 enrichment R.
In the case of B8, the binding signal was 6.36 enrichment R.
Under B9 stands 33.5 enrichment R.
B10: the binding signal is 0.609 enrichment R.
B11: the binding signal came to 51.5 enrichment R.
Under B12 stands 1.51 enrichment R.
